Among the data in PubChem BioAssay (NCI) are growth values, retold here.

Test systems include T-47D breast; BT-549 breast; MDA-MB-435 melanoma; SW-620 colon; MCF7 breast; HCT-116 colon; HCC-2998 colon; KM12 colon.
Common to all, as to test: NCI-60 one-dose screen, 48 h (100 = growth as untreated, 0 = no growth, -100 = all killed)
What all share (conditions): 10 µM unless noted

The structures appear in SMILES notation. The panel holds about 83,000 compounds, 20% with a hit somewhere; the sample as a whole holds those more often.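 Negative percent growth values reflect cell death: -40 means 40% of the cells present at the start died, and -100 means all died.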 Unmarked numbers belong to inactive results. The source made the active and inactive calls. The calls were made as follows: active = growth percent below 10; inactive = the rest.

Regarding `CC(=O)Oc1cccc(OC(C)=O)c1OC(C)=O`, the growth in the assay on T-47D breast was 97.1%; in the assay with BT-549 breast, 94.3%; with MDA-MB-435 melanoma it was 94.6%; in the assay on SW-620 colon it was 114%; in the assay on MCF7 breast it was 88.7%; in the assay on HCT-116 colon it was 89.5%. Moreover, the growth in the assay on HCC-2998 colon was 92.1%; with KM12 colon, 105%.
As for `COc1ccc(C(=O)c2cc(OC)c(OC)c(OC)c2)cc1/C=C/C(=O)c1ccc(O)cc1`, the growth in the assay with T-47D breast is 37.3%; in the assay on BT-549 breast, 7.62% (active); in the assay on MDA-MB-435 melanoma, 18.9%; with SW-620 colon, -24.1% (active); with MCF7 breast, 12.1%; in the assay on HCT-116 colon, -23.2% (active). Also, the growth was -22.4% (active) in the assay with HCC-2998 colon and 2.74% (active) with KM12 colon.
Consider `CN(C)c1ccc(-c2ccc(-c3ccc(C(=N)N)cn3)o2)cc1`, for which the growth in the assay with T-47D breast is -68.2% (active); in the assay with BT-549 breast, -11.8% (active); in the assay on MDA-MB-435 melanoma, -84.2% (active); with SW-620 colon it was -72.6% (active); with MCF7 breast, -38.1% (active); in the assay with HCT-116 colon, -62.4% (active). In addition, the growth is -73.5% (active) in the assay with HCC-2998 colon and -97% (active) in the assay with KM12 colon.
`Cc1cccc(-n2c(C)nc3ccc(NC(=O)NCCCl)cc3c2=O)c1`: the growth in the assay with T-47D breast was 103%; with BT-549 breast it was 101%; in the assay with MDA-MB-435 melanoma, 99.2%; with SW-620 colon it was 97.3%; in the assay with MCF7 breast, 86.1%; in the assay with HCT-116 colon, 103%. The growth is 114% in the assay with HCC-2998 colon and 106% in the assay with KM12 colon.
In the case of `O=S(=O)(NCCCNc1cc(-c2cn(-c3ccccc3)nc2-c2cccc(O)c2)ccn1)c1cccc(F)c1`, the growth in the assay on T-47D breast is 15.6%; with BT-549 breast, 44.7%; in the assay on MDA-MB-435 melanoma it was 49.3%; with SW-620 colon, 29.5%; in the assay with MCF7 breast, 31.2%; in the assay on HCT-116 colon, 32.1%. The results for the growth in the assay on HCC-2998 colon and with KM12 colon were 10.3% and 28.2%, respectively.
Regarding `CC/C=C\C[C@H](O)C/C=C1/C(=O)C(Cl)=C[C@@H]1C/C=C\CCCC(=O)OC`, the growth in the assay on T-47D breast is -16.9% (active); with BT-549 breast it was -85.5% (active); with MDA-MB-435 melanoma it was -43.7% (active); with SW-620 colon, -55.3% (active); with MCF7 breast it was -71.2% (active); in the assay with HCT-116 colon it was -83.7% (active). Also, the figures for the growth in the assay with HCC-2998 colon and in the assay with KM12 colon were -92.1% (active) and -81.5% (active), respectively.
As for `O=C1Nc2cc(Cl)ccc2Oc2cc(Oc3ccccc3)ccc21`, the growth in the assay with T-47D breast was 48.5%; in the assay with BT-549 breast, 56.4%; in the assay on MDA-MB-435 melanoma, -3.81% (active); in the assay on SW-620 colon it was 16.6%; with MCF7 breast, 29%; in the assay on HCT-116 colon, 27.8%. Besides, the growth in the assay with HCC-2998 colon is 60.6%; in the assay on KM12 colon, 20%.
For the compound `Nc1c(C(=O)Nc2cccc(C(F)(F)F)c2)sc2nc3c(cc12)CCCCCC3`, the growth in the assay with T-47D breast was -7% (active); in the assay with BT-549 breast it was 59.6%; with MDA-MB-435 melanoma it was 31%; with SW-620 colon, 46%; with MCF7 breast, 20.4%; with HCT-116 colon it was -18.1% (active). In addition, the growth in the assay on HCC-2998 colon was 37.1%; in the assay with KM12 colon, 30.1%.
On to `COC(=O)CCCCCN=Cc1c(O)c(O)c(C(C)C)c2cc(C)c(-c3c(C)cc4c(C(C)C)c(O)c(O)c(C=NCCCCCC(=O)OC)c4c3O)c(O)c12`, for which the growth is 11.8% in the assay on T-47D breast; 35.1% in the assay with BT-549 breast; 21.1% in the assay with MDA-MB-435 melanoma; 20.2% in the assay on SW-620 colon; 12.9% in the assay with MCF7 breast; 9.82% (active) in the assay with HCT-116 colon. The growth in the assay on HCC-2998 colon was 30.2%; with KM12 colon it was 19.7%.
Take `O=C1CCC/C=C\C[C@H]2C=CC(=O)/C2=C/C[C@H](C/C=C\CC(F)(F)F)O1`: the growth was 6.6% (active) in the assay on T-47D breast; -18% (active) in the assay on BT-549 breast; -22.8% (active) with MDA-MB-435 melanoma; -15.7% (active) with SW-620 colon; 6.19% (active) in the assay on MCF7 breast; -51.4% (active) in the assay on HCT-116 colon. For the same compound, the growth is -83.7% (active) with HCC-2998 colon and -71.3% (active) with KM12 colon.
Consider `COc1ccc2c(c1)C=CC(C#N)N2C(=O)c1ccccc1` (stereo not drawn), for which the growth in the assay on T-47D breast is 69.8%; in the assay with BT-549 breast it was 0.256% (active); in the assay with MDA-MB-435 melanoma, -52.4% (active); in the assay with SW-620 colon, 21.6%; in the assay on MCF7 breast it was 15%; in the assay on HCT-116 colon it was 8.13% (active). The growth in the assay with HCC-2998 colon is 18.6%; with KM12 colon, 13.4%.
For the compound `COc1cc(/C=C/C(=O)c2ccccc2O)ccc1OCCCOc1cc2c(cc1OC)C(=O)N1CCC[C@H]1C=N2`, the growth is 21.8% in the assay with T-47D breast; -4.28% (active) in the assay with BT-549 breast; -28.9% (active) in the assay with MDA-MB-435 melanoma; 5.6% (active) in the assay on SW-620 colon; -15.1% (active) with MCF7 breast; 2.66% (active) in the assay with HCT-116 colon. For the same compound, the growth was -16.7% (active) with HCC-2998 colon and -18.3% (active) in the assay on KM12 colon.
Take `Cc1ccc(Cn2c(-c3nonc3N)nc3ccccc32)cc1`: the growth was 74.6% in the assay with T-47D breast; 68.3% in the assay with BT-549 breast; -30.8% (active) in the assay on MDA-MB-435 melanoma; 28.4% in the assay with SW-620 colon; 55.5% in the assay on MCF7 breast; 58.2% in the assay with HCT-116 colon. Also, the growth with HCC-2998 colon was 75.1%; in the assay on KM12 colon, 31.6%.
For `CCNC(=O)C1CCCN1C(=O)C(CCCN=C(N)N)NC(=O)C(CC(C)C)NC(=O)C(CC(C)C)NC(=O)C(Cc1ccc(O)cc1)NC(=O)C(CO)NC(=O)C(Cc1c[nH]c2ccccc12)NC(=O)C(Cc1cnc[nH]1)NC(=O)C1CCC(=O)N1` (stereo not drawn), the growth in the assay with T-47D breast was 104%; with BT-549 breast, 113%; in the assay on MDA-MB-435 melanoma it was 105%; in the assay on SW-620 colon it was 89.4%; with MCF7 breast, 86.1%; with HCT-116 colon it was 95.2%. For the same compound, the growth in the assay on HCC-2998 colon was 94.4%; in the assay with KM12 colon it was 104%.
`O=C1Nc2cc(Cl)ccc2/C1=C/c1ccc(N2CCOCC2)s1`: the growth in the assay on T-47D breast is 84%; in the assay with BT-549 breast, 109%; in the assay on MDA-MB-435 melanoma it was 102%; in the assay on SW-620 colon it was 102%; in the assay on MCF7 breast it was 86.7%; in the assay with HCT-116 colon it was 96.6%. Also, the growth in the assay on HCC-2998 colon was 114%; in the assay on KM12 colon it was 105%.
With `Oc1ccc(Cl)cc1-c1cc(-c2ccc(Cl)cc2)n[nH]1`, the growth was 30.9% in the assay with T-47D breast; 84% with BT-549 breast; 84.9% in the assay with MDA-MB-435 melanoma; 81% in the assay on SW-620 colon; 3.03% (active) in the assay with MCF7 breast; 43.8% in the assay on HCT-116 colon. The growth in the assay on HCC-2998 colon is 22%; in the assay on KM12 colon, 29.6%.
